# Records with an inconclusive call do not appear. The source made the active and inactive calls. The calls were made as follows, unless noted: active = hit-call score of the fitted dose curve at least 0.9, where 1 is the maximum; inactive = score below 0.9.
# Columns and labels:
# [1] = read-out: solute carrier (SLC22A1), SLC22A1 (gene 6580); test: LTEA_HepaRG_SLC22A1: Life Technologies and Expression Analysis (LTEA) Assay for solute carrier (SLC22A1) using HepaRG (AID 2283524); details: mRNA level, 48 h; actives raise or lower the signal;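 as to AC50: differentiated human HepaRG liver cells in serum-free induction medium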
# Outline: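 qRT-PCR readout (TaqMan, Fluidigm arrays) of SLC22A1 transcript, normalized to three housekeeping genes; bidirectional curve fit relative to 0.5% DMSO vehicle. Differentiated human HepaRG cells, 48 h chemical exposure, top concentration 100 uM, half-log steps, eight points.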
# [2] = read-out: NAD(P)H dehydrogenase [quinone] 1 (NQO1), NQO1 (gene 1728); test: LTEA_HepaRG_NQO1: Life Technologies and Expression Analysis (LTEA) Assay for NAD(P)H dehydrogenase [quinone] 1 (NQO1) using HepaRG (AID 2283526); details: mRNA level, 48 h; actives raise or lower the signal
# Outline: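 Transcript induction or suppression is quantified by qRT-PCR in human HepaRG liver cells dosed for 48 hours. Eight half-log concentrations topping at 100 uM are used, with 0.5% DMSO as vehicle and baseline.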
# [3] = read-out: Nuclear factor erythroid 2-related factor 2 (Homo sapiens) (UniProt Q16236); test: LTEA_HepaRG_NFE2L2: Life Technologies and Expression Analysis (LTEA) Assay for Nuclear factor erythroid 2-related factor 2 (NFE2L2) Transcription Factor using HepaRG (AID 2283527); details: mRNA level, 48 h; actives raise or lower the signal;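 as to outcome: TaqMan qRT-PCR transcript level normalised to ACTB GAPDH and POLR2A housekeeping genes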
# Outline: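 HepaRG, 48 h dosing, 8-pt half-log series from 100 uM in 0.5% DMSO, duplicates. Read-out: NFE2L2 mRNA by qRT-PCR (ACTB/GAPDH/POLR2A normalization). Bidirectional curve fit vs DMSO baseline.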
# [4] = read-out: Signal transducer and activator of transcription 3 (Homo sapiens) (UniProt P40763); test: LTEA_HepaRG_STAT3: Life Technologies and Expression Analysis (LTEA) Assay for Signal transducer and activator of transcription (STAT3) using HepaRG (AID 2283529); details: mRNA level, 48 h; actives raise or lower the signal
# Outline: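 HepaRG, 48 h exposure, 8-pt half-log series (top 100 uM), 0.5% DMSO vehicle, duplicates. Readout: STAT3 transcript by Fluidigm qRT-PCR, housekeeping-normalized; bidirectional fit vs DMSO baseline.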
# [5] = read-out: sulfotransferase 2A1 (SULT2A1), SULT2A1 (gene 6822); test: LTEA_HepaRG_SULT2A1: Life Technologies and Expression Analysis (LTEA) Assay for sulfotransferase 2A1 (SULT2A1) using HepaRG (AID 2283531); details: mRNA level, 48 h; actives raise or lower the signal
# Outline: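 Transcript levels of SULT2A1, quantified by qRT-PCR and normalized to three housekeeping genes, serve as the readout. Human HepaRG cultures receive test chemicals for 48 h at up to 100 uM in half-log steps, with 0.5% DMSO vehicle.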
# [6] = read-out: Transforming Growth Factor (TGFA), TGFA (gene 7039); test: LTEA_HepaRG_TGFA: Life Technologies and Expression Analysis (LTEA) Assay for Transforming Growth Factor (TGFA) using HepaRG (AID 2283532); details: mRNA level, 48 h; actives raise or lower the signal
# Outline: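 qRT-PCR read-out of TGFA transcript, normalized to three housekeeping genes, fitted bidirectionally against 0.5% DMSO baseline. Human HepaRG cultures received chemicals for 48 h at eight half-log concentrations, top 100 uM.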
# [7] = read-out: Transforming Growth Factor (TGFB1), TGFB1 (gene 7040); test: LTEA_HepaRG_TGFB1: Life Technologies and Expression Analysis (LTEA) Assay for Transforming Growth Factor (TGFB1) Transporter using HepaRG (AID 2283533); details: mRNA level, 48 h; actives raise or lower the signal
# Outline: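 HepaRG, 48 h post-plating, switched to serum-free induction medium; chemicals 100 uM top, half-log, 8 pts, 0.5% DMSO, dup; 48 h exposure; RNA → Fluidigm TaqMan qRT-PCR; norm ACTB/GAPDH/POLR2A; bidirectional fit vs DMSO.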
# TIMP1, TIMP1 (gene 7076) = test: LTEA_HepaRG_TIMP1: Life Technologies and Expression Analysis (LTEA) Assay for TIMP1 using HepaRG (AID 2283534); details: mRNA level, 48 h; actives raise or lower the signal
# Outline: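 Readout is TIMP1 mRNA level measured by qRT-PCR and normalized to three housekeeping genes. Human HepaRG cells were treated for 48 h in duplicate at eight concentrations up to 100 uM (0.5% DMSO); gain or loss fitted against DMSO.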
# [8] = read-out: Tumor necrosis factor receptor 1 (TNFRSF1A), TNFRSF1A (gene 7132); test: LTEA_HepaRG_TNFRSF1A: Life Technologies and Expression Analysis (LTEA) Assay for Tumor necrosis factor receptor 1 (TNFRSF1A) using HepaRG (AID 2283535); details: mRNA level, 48 h; actives raise or lower the signal
# Outline: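 Read-out is TNFRSF1A transcript level by TaqMan qRT-PCR, normalized to three housekeeping genes, scored as gain or loss of signal versus 0.5% DMSO. Human HepaRG cells received test chemicals for 48 h at up to 100 uM (half-log series).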
# [9] = read-out: Cellular tumor antigen p53 (Homo sapiens) (UniProt P04637); test: LTEA_HepaRG_TP53: Life Technologies and Expression Analysis (LTEA) Assay for Tumor Protein P53 (TP53) using HepaRG (AID 2283537); details: mRNA level, 48 h; actives raise or lower the signal
# Outline: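 TP53 transcript measured by qRT-PCR, normalized to three housekeeping genes, after 48 h treatment of human HepaRG cultures with chemicals from 100 uM downward in half-log steps (0.5% DMSO vehicle, serum-free induction medium). Up- or down-regulation fitted against DMSO.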
# [10] = read-out: UDP glucuronosyltransferase (UGT1A1), UGT1A1 (gene 54658); test: LTEA_HepaRG_UGT1A1: Life Technologies and Expression Analysis (LTEA) Assay for UDP glucuronosyltransferase (UGT1A1) using HepaRG (AID 2283538); details: mRNA level, 48 h; actives raise or lower the signal
# Outline: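 Cells are plated, cultured 48 h, switched to serum-free induction medium, then dosed 48 h at eight concentrations (max 100 uM, 0.5% DMSO). RNA is isolated and UGT1A1 expression measured by qRT-PCR; changes versus DMSO are fitted in both directions.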
# [11] = read-out: UDP glucuronosyltransferase (UGT1A6), UGT1A6 (gene 54578); test: LTEA_HepaRG_UGT1A6: Life Technologies and Expression Analysis (LTEA) Assay for UDP glucuronosyltransferase (UGT1A6) using HepaRG (AID 2283539); details: mRNA level, 48 h; actives raise or lower the signal
# Outline: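 HepaRG, 48 h post-plating switch to serum-free induction medium; chemical 48 h, 100 uM top, half-log x8, duplicate, 0.5% DMSO. Phenobarbital 1mM induction control. UGT1A6 mRNA by TaqMan qRT-PCR; gain/loss fit vs DMSO.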
# [12] = read-out: X-box binding protein 1 (XBP1), XBP1 (gene 7494); test: LTEA_HepaRG_XBP1: Life Technologies and Expression Analysis (LTEA) Assay for X-box binding protein 1 (XBP1) using HepaRG (AID 2283540); details: mRNA level, 48 h; actives raise or lower the signal
# Outline: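 Transcript levels of XBP1, measured by qRT-PCR and normalised to three housekeeping genes, were fitted bidirectionally relative to 0.5% DMSO controls. Human HepaRG cells received eight-point half-log dilutions from 100 uM for 48 h.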
# [13] = LTEA_HepaRG_LDH_cytotoxicity: Cytotoxicity Assessment in the Life Technologies and Expression Analysis (LTEA) Assay (AID 2283563; active = hit-call score of the fitted dose curve at least 0.9, where 1 is the maximum;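 as to AC50: LDH activity released into spent culture medium as a marker of cell death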)
# Outline: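 Cells were thawed and plated for 48 h. Medium was then replaced with serum-free induction medium. Chemicals (8 half-log points, maximum 100 uM, 0.5% DMSO) were added in duplicate for 48 h, after which spent medium was assayed for LDH.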
# [14] = ATG_XTT_Cytotoxicity: Cytotoxicity Assessment in the Attagene TRANS-FACTORIAL HepG2 Assay (AID 2283584; active = hit-call score of the fitted dose curve at least 0.9, where 1 is the maximum)
# Outline: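 Cells: human HepG2, transiently transfected with MRTU reporter constructs. Exposure 24 h. Readout: XTT, cell number. Baseline/neg ctrl DMSO; loss-of-signal scored.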
# [15] = TOX21_p53_BLA_p2_viability: Viability Assessment in the Tox21 HCT-116 p53 Agonism Beta-lactamase Assay, Phase 2 (AID 2283591; active = hit-call score of the fitted dose curve at least 0.9, where 1 is the maximum;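 also: compound exposure lasted 16 h at 37 °C; actives lower the ATP signal meaning cytotoxicity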)
# Outline: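 HCT116 p53-bla cells, 4000/well, dosed after 5 h plating (217-fold dilution of DMSO stocks) and incubated 16 h at 37C. Viability taken as cellular ATP by CellTiter-Glo luminescence after 30 min RT; signal loss marks cytotoxicity.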
# [16] = read-out: Pyruvate Dehydrogenase Kinase 4 (PDK4), PDK4 (gene 5166); test: LTEA_HepaRG_PDK4: Life Technologies and Expression Analysis (LTEA) Assay for Pyruvate Dehydrogenase Kinase 4 (PDK4) using HepaRG (AID 2283525); details: mRNA level, 48 h; actives raise or lower the signal
# Outline: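 HepaRG (human liver line), 48 h chemical exposure, 8-pt half-log CRC top 100 uM, 0.5% DMSO vehicle, duplicates. Readout: TaqMan qRT-PCR of PDK4 mRNA, housekeeping-normalized; gain/loss fit relative to DMSO baseline.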
# [17] = read-out: Thyroid Hormone Responsive (THRSP), THRSP (gene 7069); test: LTEA_HepaRG_THRSP: Life Technologies and Expression Analysis (LTEA) Assay for Thyroid Hormone Responsive (THRSP) using HepaRG (AID 2283536); details: mRNA level, 48 h; actives raise or lower the signal
# Outline: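 qRT-PCR read-out (Fluidigm TaqMan), housekeeping-normalized (ACTB/GAPDH/POLR2A). HepaRG, 48 h chemical exposure, 8-pt half-log series from 100 uM in 0.5% DMSO, duplicates. Bidirectional curve fit vs 0.5% DMSO baseline.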
# [18] = read-out: solute carrier (SLCO1B1), SLCO1B1 (gene 10599); test: LTEA_HepaRG_SLCO1B1: Life Technologies and Expression Analysis (LTEA) Assay for solute carrier (SLCO1B1) using HepaRG (AID 2283530); details: mRNA level, 48 h; actives raise or lower the signal
# Outline: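 HepaRG, serum-free induction medium, 48 h dosing, 8-pt half-log from 100 uM, 0.5% DMSO vehicle, duplicates. Readout: SLCO1B1 mRNA, qRT-PCR, ACTB/GAPDH/POLR2A normalization; up or down fit vs DMSO.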
# Chain of Nuclear factor erythroid 2-related factor 2 (Homo sapiens) (Q16236 whole entry, looked up): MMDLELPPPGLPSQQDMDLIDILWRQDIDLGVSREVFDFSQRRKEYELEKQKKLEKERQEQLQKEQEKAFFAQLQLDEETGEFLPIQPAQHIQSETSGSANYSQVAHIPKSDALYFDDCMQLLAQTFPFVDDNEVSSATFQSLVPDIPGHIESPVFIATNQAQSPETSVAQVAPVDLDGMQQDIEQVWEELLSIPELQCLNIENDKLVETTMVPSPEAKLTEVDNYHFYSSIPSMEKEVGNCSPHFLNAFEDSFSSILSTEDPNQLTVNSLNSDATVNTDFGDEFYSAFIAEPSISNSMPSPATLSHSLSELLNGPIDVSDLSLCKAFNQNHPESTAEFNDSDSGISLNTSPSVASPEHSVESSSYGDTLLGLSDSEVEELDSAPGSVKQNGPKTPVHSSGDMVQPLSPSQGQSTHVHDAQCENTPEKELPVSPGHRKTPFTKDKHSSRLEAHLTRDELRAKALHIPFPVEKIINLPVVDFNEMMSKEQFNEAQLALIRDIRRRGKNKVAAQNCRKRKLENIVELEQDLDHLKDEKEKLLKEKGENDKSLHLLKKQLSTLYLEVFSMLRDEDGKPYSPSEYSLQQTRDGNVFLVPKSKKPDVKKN
# Chain of Signal transducer and activator of transcription 3 (Homo sapiens) (P40763 whole entry, looked up): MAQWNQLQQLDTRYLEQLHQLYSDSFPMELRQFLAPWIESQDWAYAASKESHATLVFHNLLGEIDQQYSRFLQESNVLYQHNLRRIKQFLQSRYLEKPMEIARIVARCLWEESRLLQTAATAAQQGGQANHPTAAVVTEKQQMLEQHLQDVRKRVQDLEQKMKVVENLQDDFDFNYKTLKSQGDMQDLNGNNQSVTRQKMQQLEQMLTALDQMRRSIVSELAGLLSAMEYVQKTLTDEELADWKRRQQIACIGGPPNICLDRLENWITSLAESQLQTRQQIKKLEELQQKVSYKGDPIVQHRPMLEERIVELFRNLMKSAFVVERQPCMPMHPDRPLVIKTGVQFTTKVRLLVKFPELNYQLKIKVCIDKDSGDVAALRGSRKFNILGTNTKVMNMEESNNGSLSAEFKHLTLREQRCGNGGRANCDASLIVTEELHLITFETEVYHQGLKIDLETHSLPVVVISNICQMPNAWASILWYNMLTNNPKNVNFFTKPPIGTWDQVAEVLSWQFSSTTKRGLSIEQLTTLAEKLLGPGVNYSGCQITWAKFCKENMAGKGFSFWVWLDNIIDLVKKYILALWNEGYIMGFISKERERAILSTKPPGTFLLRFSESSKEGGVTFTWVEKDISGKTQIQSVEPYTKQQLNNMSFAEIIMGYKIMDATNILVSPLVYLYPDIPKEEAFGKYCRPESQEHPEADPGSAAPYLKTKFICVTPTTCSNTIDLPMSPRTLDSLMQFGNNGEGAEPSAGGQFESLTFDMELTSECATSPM
# Chain of Cellular tumor antigen p53 (Homo sapiens) (P04637 whole entry, looked up): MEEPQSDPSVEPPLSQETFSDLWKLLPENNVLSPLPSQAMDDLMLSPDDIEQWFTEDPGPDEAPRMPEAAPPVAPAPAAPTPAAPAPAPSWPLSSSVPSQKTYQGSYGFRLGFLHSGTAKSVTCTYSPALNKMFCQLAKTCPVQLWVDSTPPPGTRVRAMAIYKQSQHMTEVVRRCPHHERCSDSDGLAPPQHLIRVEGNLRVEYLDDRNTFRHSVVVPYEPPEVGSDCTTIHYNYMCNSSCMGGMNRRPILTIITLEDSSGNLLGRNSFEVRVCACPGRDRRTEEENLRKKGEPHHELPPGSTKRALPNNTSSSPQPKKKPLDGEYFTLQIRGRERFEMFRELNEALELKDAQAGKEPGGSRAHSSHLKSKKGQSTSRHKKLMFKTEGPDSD
compound,measurement,setting,value
O=C1O[C@H]([C@H](O)CO)C(O)=C1O,outcome,[1],inactive
same,outcome,[2],inactive
same,outcome,[3],inactive
same,outcome,[4],inactive
same,outcome,[5],inactive
same,outcome,[6],inactive
same,outcome,[7],inactive
same,outcome,"TIMP1, TIMP1 (gene 7076)",inactive
same,outcome,[8],inactive
same,outcome,[9],inactive
same,outcome,[10],inactive
same,outcome,[11],inactive
same,outcome,[12],inactive
same,outcome,[13],inactive
same,outcome,[14],inactive
same,outcome,[15],inactive
CC(=O)O[C@]1(C(C)=O)CC[C@H]2[C@@H]3C=C(Cl)C4=CC(=O)[C@@H]5C[C@@H]5[C@]4(C)[C@H]3CC[C@@]21C,AC50,[1],50 µM (active)
same,outcome,[16],inactive
same,outcome,[2],inactive
same,AC50,[3],81.2 µM (active)
same,AC50,[4],50 µM (active)
same,AC50,[5],50 µM (active)
same,outcome,[6],inactive
same,outcome,[7],inactive
same,outcome,"TIMP1, TIMP1 (gene 7076)",inactive
same,outcome,[8],inactive
same,outcome,[17],inactive
same,AC50,[10],72.3 µM (active)
same,AC50,[11],73.3 µM (active)
same,outcome,[12],inactive
same,AC50,[13],53.7 µM (active)
same,outcome,[14],inactive
CC(=O)CC(c1ccccc1)c1c(O)c2ccccc2oc1=O (centres undefined),outcome,[1],inactive
same,outcome,[16],inactive
same,outcome,[3],inactive
same,outcome,[4],inactive
same,outcome,[18],inactive
same,outcome,[5],inactive
same,outcome,[6],inactive
same,outcome,[7],inactive
same,outcome,"TIMP1, TIMP1 (gene 7076)",inactive
same,outcome,[8],inactive
same,outcome,[10],inactive
same,outcome,[11],inactive
same,outcome,[12],inactive
same,outcome,[14],inactive
CC(C)c1cccc(C(C)C)c1,outcome,[1],inactive
same,outcome,[16],inactive
same,outcome,[2],inactive
same,outcome,[3],inactive
same,outcome,[4],inactive
same,outcome,[5],inactive
same,outcome,[6],inactive
same,outcome,[7],inactive
same,outcome,"TIMP1, TIMP1 (gene 7076)",inactive
same,outcome,[8],inactive
same,outcome,[10],inactive
same,outcome,[11],inactive
same,outcome,[12],inactive

# Reference: PubChem BioAssay (EPA / NIEHS)
